# In ChEMBL document CHEMBL1157539, “Thousands of chemical starting points for antimalarial lead identification” (Nature, 2010):
# The full ranking holds about 13,000 compounds; the median of “IFI” is about 4, and the highest 2% start at about 17. The entries come from a sample that favours the highest values as a whole.
# Assay: GSK_TCMDC: Inhibition Frequency Index (IFI). The number of non-kinase HTS assays where a compound showed > 50 % inhibition, expressed as a percentage of the number of such assays in which the compound was tested
# Assay type: functional
row,SMILES,IFI
1,CCCCOc1c(CNCCCCCCNCc2ccc3ccccc3c2OCCCC)ccc2ccccc12,16.6%
2,O=C(Nc1ccc(C(F)(F)F)cc1)c1ccc(S(=O)(=O)NC2CCN(CC3CCCCC3)CC2)cc1,2.41%
3,CN(C)c1nc(NCc2ccccc2)nc(N/N=C/c2cc([N+](=O)[O-])ccc2O)n1,6.16%
4,CS(=O)(=O)c1ccc2c(c1)CCN(CCC1CCC(NC(=O)C(=Cc3ccc(Cl)cc3Cl)c3ccc(-c4ccccc4)cc3)CC1)CC2 (stereo unspecified),5.48%
5,CC(C)(C)c1ccc(C(=O)NC2CCC(CCN3CCc4ccc(S(C)(=O)=O)cc4CC3)CC2)cc1C(F)(F)F (stereo unspecified),21.6%
6,NC1=NC2(CCCCC2)N(OCCCCCCN2C(=O)c3ccccc3C2=O)C(N)=N1,1.43%
7,c1ccc(CCNc2ncnc3c2[nH]c2ccccc23)cc1,23.9%
8,CC1(C)NC(N)=NC(=N)N1OCCCSc1ccccc1,2.26%
9,O=C(Nc1ccc(CCNCc2ccccc2)cc1)Nc1ccc(OC(F)(F)F)cc1,0.72%
10,CC(C)c1ccc(OCCCON2C(=N)N=C(N)NC2(C)C)cc1,6.34%
11,CCN(CC)CCNC(=O)c1ccc(NC(=O)c2oc3c(Cl)cccc3c2C)cc1,4.76%
12,O=C(Nc1ccc(C(F)(F)F)cc1)c1cc(Cl)cc2nc(C(F)(F)F)[nH]c12,23.4%
13,Cc1cc(NCCc2ccccc2)nc(NC(=N)Nc2ccc(Cl)cc2)n1,3.82%
14,Cc1cc(N[C@@H](Cc2ccccc2)C(=O)NCc2cccc(F)c2)nc(NCCOc2ccccc2)n1,6.98%
15,CCCCCOc1ccc(C(O)C(CCC(CN2CCCCCC2)C(O)c2ccc(OCCCCC)cc2)CN2CCCCCC2)cc1 (stereo unspecified),12.9%
16,CN1CCN(CCCN(Cc2cccc(-c3cccc(CNCc4ccc5c(c4)OCO5)c3)c2)C(=O)CCC2CCCC2)CC1,10.9%
17,COCCN1CCN(Cc2ccc(-c3ccc(-c4nc5cc(F)ccc5[nH]4)cc3)cc2)CC1,4.9%
18,CCN(CC)CCN(Cc1ccc(-c2ccc(C(F)(F)F)cc2)cc1)C(=O)Cn1c(SCc2ccc(F)cc2)cc(=O)c2ccccc21,7.64%
19,Cc1ccccc1Nc1nc(Nc2ccccc2)c2ccccc2n1,3.65%
20,O=C(Nc1ccc(C(F)(F)F)cc1)Nc1cccc([N+](=O)[O-])c1,19.1%
21,O=C(/C=C/c1ccc(C(F)(F)F)cc1)NCCCCCN1CCCN(C(=O)Nc2ccc(Cl)c(C(F)(F)F)c2)CC1,18.8%
22,COc1ccccc1CNc1ccnc(NCCc2cccc(C(F)(F)F)c2)n1,16%
23,CC(C)N1CCN(C(CN2CCN(CCCOc3ccc(-c4ccccc4)cc3)CC2)c2ccc(F)cc2)CC1 (stereo unspecified),20.3%

row,SMILES,IFI
1,O=C(Nc1ccc(C(F)(F)F)cc1)c1cc(Br)cnc1NCCCn1ccnc1,1.67%
2,CC(C)C[C@H](NC(=O)c1cc2ccccc2s1)C(=O)N[C@H]1CCN(Cc2ccc(OC[C@@H]3CCCN3C)c(Cl)c2)C1,6.67%
3,COc1ccccc1CCNC(=O)c1cnc(N2CCN(c3ccncc3)CC2)c(Cl)c1,10.4%
4,CCCCCCOc1ccc(/C(N)=N\Cc2ccccc2)c2c1CCCC2,13.3%
5,C[C@H](Cc1ccc(OCCNC[C@H](O)c2cccc(Cl)c2)cc1)NC[C@H](O)c1ccc(Cl)c(Cl)c1,11.4%
6,O=C(Nc1cccc(C(F)(F)F)c1)Nc1ccc2nonc2c1,22.5%
7,FC(F)(F)c1cccc(CCNc2nccc(NCc3ccccc3Cl)n2)c1,8%
8,CC(Cc1ccc(OCCN2CCN(c3ccccc3)CC2)cc1)NCC(O)c1cccc(Cl)c1F (stereo unspecified),12%
9,CCCNCc1ccc(-c2ccc(CN(CC3CCCO3)C(=O)C3CC(=O)c4ccccc43)cc2)nc1 (stereo unspecified),1.41%
10,CC(C)c1ccc(CN2CCC(NC(=O)c3ccc(-c4cccc(F)c4)s3)CC2)cc1,17.2%
11,CC(C)COc1ccc(Cl)cc1Cc1nc(-c2nc3ccc(CN4CCCCC4)cc3[nH]2)co1,18.3%
12,Ic1cc(CNC2CCCCC2)ccc1OCc1cccc(COc2ccc(CNC3CCCCC3)cc2I)c1,10.1%
13,NCCCN(Cc1ccc(Cl)c(Cl)c1)C(=O)Nc1ccc(Cl)c(Cl)c1,17.7%
14,Cc1[nH]c(C)c(-c2ccc(CCc3ccc(N)cc3)cc2)c(=O)c1Cl,1.89%
15,CCOc1ccc(C(Cc2ccccc2)NC(=O)c2cccnc2)cc1OCC (stereo unspecified),0.83%
16,Oc1ccc2ccccc2c1C=NNc1nc(=Nc2ccccc2)nc(N2CCOCC2)[nH]1,3.68%
17,Oc1c(CN2CCCC(C(F)(F)F)C2)cc(Cl)c2ccccc12 (stereo unspecified),6.38%
18,O=C(Nc1ccc([N+](=O)[O-])cc1)Nc1cc(OCC(F)(F)F)cc(OCC(F)(F)F)c1,9.6%
19,O=C(NC1CCN(CC2(c3ccccc3F)CCCC2)CC1)c1cc[nH]n1,0%
20,Oc1ccc(CCNc2nc(NCc3ccccc3-c3ccc(C(F)(F)F)cc3)nc(N3CCCNCC3)n2)cc1,14.9%
21,COc1ccc(O)c(C(=O)c2cc(C#N)c(=O)n(-c3ccc(Oc4ccccc4)cc3)c2)c1,3.52%
22,O=C(c1cccc(Br)c1)N1CCN(c2ccc([N+](=O)[O-])c(NC3CC3)c2)CC1,4.2%
23,Clc1cccc(Nc2ccc3c(N4CCCCC4)ncnc3n2)c1,8.33%
